Assay results reported in the supplement of paper PMC7261846.
± gives the uncertainty stated by the source.

These compounds were tested on Candida albicans SNY425 biofilm (assay: biofilm OD600 with compound plus antifungal (OD600 (absorbance)); higher = more biofilm remaining). Details: assay detail: sustained inhibition (compound + antifungal during 90-min adherence and 24-h growth).

Compound | biofilm OD600
COC(=O)C[C@H](NC(=O)[C@H](C)NC(=O)[C@@H](NC(=O)OCc1ccccc1)C(C)C)C(=O)CF + CC[C@H](C)C[C@H](C)CCCCCCCCC(=O)N[C@H]1C[C@@H](O)[C@@H](NCCN)NC(=O)[C@@H]2[C@@H](O)CCN2C(=O)[C@H]([C@H](O)CCN)NC(=O)[C@H]([C@H](O)[C@@H](O)c2ccc(O)cc2)NC(=O)[C@@H]2C[C@@H](O)CN2C(=O)[C@H]([C@@H](C)O)NC1=O [caspofungin] (first compound 12.5 µM) | 0.177 ± 0.0034
C[C@H](NC(=O)[C@@H]1CCCN1C(=O)[C@@H]1CCCN1C(=O)[C@@H](O)[C@H](N)Cc1ccccc1)C(N)=O [Apstatin] + C[C@@H]1[C@H](O)[C@@H](C)/C=C/C=C/C=C/C=C/C=C/C=C/C=C/[C@H](O[C@@H]2O[C@H](C)[C@@H](O)[C@H](N)[C@@H]2O)C[C@@H]2O[C@](O)(C[C@@H](O)C[C@@H](O)[C@H](O)CC[C@@H](O)C[C@@H](O)CC(=O)O[C@H]1C)C[C@H](O)[C@H]2C(=O)O [amphotericin B] (first compound 12.5 µM) | 0.193 ± 0.0078
CC(C)CCNC(=O)[C@H](CC(C)C)NC(=O)[C@H]1O[C@@H]1C(=O)O + C[C@@H]1[C@H](O)[C@@H](C)/C=C/C=C/C=C/C=C/C=C/C=C/C=C/[C@H](O[C@@H]2O[C@H](C)[C@@H](O)[C@H](N)[C@@H]2O)C[C@@H]2O[C@](O)(C[C@@H](O)C[C@@H](O)[C@H](O)CC[C@@H](O)C[C@@H](O)CC(=O)O[C@H]1C)C[C@H](O)[C@H]2C(=O)O [amphotericin B] (first compound 12.5 µM) | 0.21 ± 0.0074
C[C@H](CS)C(=O)N1CCC[C@H]1C(=O)O [Captopril] + OC(Cn1cncn1)(Cn1cncn1)c1ccc(F)cc1F [fluconazole] (first compound 12.5 µM) | 0.167 ± 0.01
O=C1Nc2ccc([N+](=O)[O-])cc2C1=O [5-Nitroisatin] + OC(Cn1cncn1)(Cn1cncn1)c1ccc(F)cc1F [fluconazole] (first compound 12.5 µM) | 0.107 ± 0.011
Nc1ccc(CC(CC(=O)O)C(=O)O)cc1 [4-Amino-D, L-benzylsuccinic acid] + C[C@@H]1[C@H](O)[C@@H](C)/C=C/C=C/C=C/C=C/C=C/C=C/C=C/[C@H](O[C@@H]2O[C@H](C)[C@@H](O)[C@H](N)[C@@H]2O)C[C@@H]2O[C@](O)(C[C@@H](O)C[C@@H](O)[C@H](O)CC[C@@H](O)C[C@@H](O)CC(=O)O[C@H]1C)C[C@H](O)[C@H]2C(=O)O [amphotericin B] (first compound 12.5 µM) | 0.185 ± 0.0047
O=C(O[C@@H]1Cc2c(O)cc(O)cc2O[C@@H]1c1cc(O)c(O)c(O)c1)c1cc(O)c(O)c(O)c1 [Epigallocatechin gallate] + CC[C@H](C)C[C@H](C)CCCCCCCCC(=O)N[C@H]1C[C@@H](O)[C@@H](NCCN)NC(=O)[C@@H]2[C@@H](O)CCN2C(=O)[C@H]([C@H](O)CCN)NC(=O)[C@H]([C@H](O)[C@@H](O)c2ccc(O)cc2)NC(=O)[C@@H]2C[C@@H](O)CN2C(=O)[C@H]([C@@H](C)O)NC1=O [caspofungin] (first compound 12.5 µM) | 0.211 ± 0.01
NC(=O)c1cccc(-c2cccc(OC(=O)NC3CCCCC3)c2)c1 + CC[C@H](C)C[C@H](C)CCCCCCCCC(=O)N[C@H]1C[C@@H](O)[C@@H](NCCN)NC(=O)[C@@H]2[C@@H](O)CCN2C(=O)[C@H]([C@H](O)CCN)NC(=O)[C@H]([C@H](O)[C@@H](O)c2ccc(O)cc2)NC(=O)[C@@H]2C[C@@H](O)CN2C(=O)[C@H]([C@@H](C)O)NC1=O [caspofungin] (first compound 12.5 µM) | 0.171 ± 0.0069
O=C(O[C@@H]1Cc2c(O)cc(O)cc2O[C@@H]1c1cc(O)c(O)c(O)c1)c1cc(O)c(O)c(O)c1 [Epigallocatechin gallate] + OC(Cn1cncn1)(Cn1cncn1)c1ccc(F)cc1F [fluconazole] (first compound 12.5 µM) | 0.164 ± 0.01
O=C1Nc2ccc([N+](=O)[O-])cc2C1=O [5-Nitroisatin] + CC[C@H](C)C[C@H](C)CCCCCCCCC(=O)N[C@H]1C[C@@H](O)[C@@H](NCCN)NC(=O)[C@@H]2[C@@H](O)CCN2C(=O)[C@H]([C@H](O)CCN)NC(=O)[C@H]([C@H](O)[C@@H](O)c2ccc(O)cc2)NC(=O)[C@@H]2C[C@@H](O)CN2C(=O)[C@H]([C@@H](C)O)NC1=O [caspofungin] (first compound 12.5 µM) | 0.156 ± 0.013
CCCC[C@@H](C=O)NC(=O)[C@H](CC(C)C)NC(=O)OCc1ccccc1 [Calpeptin] + C[C@@H]1[C@H](O)[C@@H](C)/C=C/C=C/C=C/C=C/C=C/C=C/C=C/[C@H](O[C@@H]2O[C@H](C)[C@@H](O)[C@H](N)[C@@H]2O)C[C@@H]2O[C@](O)(C[C@@H](O)C[C@@H](O)[C@H](O)CC[C@@H](O)C[C@@H](O)CC(=O)O[C@H]1C)C[C@H](O)[C@H]2C(=O)O [amphotericin B] (first compound 12.5 µM) | 0.189 ± 0.01
CC(C)(C)NC(=O)[C@@H]1C[C@@H]2CCCC[C@@H]2CN1C[C@@H](O)[C@H](Cc1ccccc1)NC(=O)[C@H](CC(N)=O)NC(=O)c1ccc2ccccc2n1 [saquinavir] + C[C@@H]1[C@H](O)[C@@H](C)/C=C/C=C/C=C/C=C/C=C/C=C/C=C/[C@H](O[C@@H]2O[C@H](C)[C@@H](O)[C@H](N)[C@@H]2O)C[C@@H]2O[C@](O)(C[C@@H](O)C[C@@H](O)[C@H](O)CC[C@@H](O)C[C@@H](O)CC(=O)O[C@H]1C)C[C@H](O)[C@H]2C(=O)O [amphotericin B] (first compound 12.5 µM) | 0.0922 ± 0.0023
